Source: PubChem (The Scripps Research Institute Molecular Screening Center)
Compounds with a hit are over-represented: about 3.5% of the library has one in this group of screens.
FBW7 act: human FBW7 E3 ligase activation, primary screen. AlphaScreen FBW7–phospho-cyclin E peptide binding, activator screen. normalized activity (activation), % at 26.1 µM. 650,000 compounds, 0.13% hits; in the data active = normalized activity above about 1.9%;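 also: purified mutant Fbw7 with reduced substrate affinity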
Target sequence (Q969H0 whole entry, looked up): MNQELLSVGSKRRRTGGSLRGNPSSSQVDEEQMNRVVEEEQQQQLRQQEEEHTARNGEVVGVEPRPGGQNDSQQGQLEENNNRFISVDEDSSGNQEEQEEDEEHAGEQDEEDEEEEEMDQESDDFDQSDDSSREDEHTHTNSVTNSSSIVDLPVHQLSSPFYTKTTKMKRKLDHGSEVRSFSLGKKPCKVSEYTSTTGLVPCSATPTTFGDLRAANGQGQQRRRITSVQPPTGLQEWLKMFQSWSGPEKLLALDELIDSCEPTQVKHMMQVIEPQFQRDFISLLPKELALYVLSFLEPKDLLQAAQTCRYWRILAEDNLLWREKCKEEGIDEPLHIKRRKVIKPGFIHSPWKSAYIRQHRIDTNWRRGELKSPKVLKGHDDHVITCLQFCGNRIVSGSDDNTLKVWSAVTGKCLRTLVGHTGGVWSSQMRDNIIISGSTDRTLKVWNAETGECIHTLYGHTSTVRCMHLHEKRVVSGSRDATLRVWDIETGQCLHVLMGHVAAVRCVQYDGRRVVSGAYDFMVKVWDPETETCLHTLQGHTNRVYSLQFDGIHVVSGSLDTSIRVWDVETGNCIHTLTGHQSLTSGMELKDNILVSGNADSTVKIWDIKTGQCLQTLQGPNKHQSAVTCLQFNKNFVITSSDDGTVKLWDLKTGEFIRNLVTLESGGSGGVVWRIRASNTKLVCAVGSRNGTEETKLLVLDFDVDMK
GPR151 activ: human GPR151 activation. PathHunter beta-arrestin GPR151 cells, luminescence. activation, % at 11.2 µM. 650,000 compounds, 1% hits. AID 1508602; in the data active = activation above about 4.9%;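 also: 0% = median of compound wells and 100% = cells with positive control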
TEAD-YAP block: TEAD-YAP interaction inhibition; HEK-TIYL cells, TEAD-Gal4/YAP UAS-luciferase luminescence; inhibition, % at 9.12 µM; 640,000 compounds, 1.4% hits; AID 1259422; in the data active = inhibition above about 32%;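 also: 0% = median of test compound wells and 100% = reference inhibitor wells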
MITF primary: blocks human microphthalmia-associated transcription factor. AID 1259374. inhibition, % at 2.6 µM. 650,000 compounds, 0.91% hits. AlphaScreen MITF homodimerization, bead proximity signal. O75030; in the data active = inhibition above about 50%;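 also: 0% = vehicle wells with protein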
The depositor's hits bear a star; ! = a repeat was not active.

SMILES	FBW7 act	GPR151 activ	TEAD-YAP block	MITF primary
COc1cccc(NC(=O)CN(C)S(=O)(=O)c2ccc(F)cc2)c1	-0.1	-0.1	3.4	-9.8
O=C(CCl)Nc1ccc(OC(F)(F)F)cc1	-0.1	-0.2	34.2*	6.3
CCN(CC)c1ccc2cc(-c3nc4ccccc4s3)c(=O)oc2c1	0.0	-1.4	76.5*	-6.3
Cc1cccc(Cc2c(C)nc3c(C(=O)N4CCCC4)cnn3c2C)c1	0.1	1.9	-6.2	-1.3
CCCOc1ccc(C(=O)NN)cc1OC	0.5	-1.8	46.7*	14.8
c1ccc2c(c1)CCN(c1nc3cc4c(cc3s1)OCCO4)C2	-0.3	-5.2	88.7*	3.6
Cn1cc(-c2ccc3cnc(Nc4ccc(-n5cnc(-c6ccncc6)n5)cc4)nc3c2)cn1	0.8	-1.4	45.3*	14.3
CCC(CC)C(=O)Nc1nnc(SCC(=O)Nc2nccs2)s1	0.3	-1.1	11.9	0.1
CC1CCN(CC(=O)Nc2ccc(Br)cc2)CC1	0.0	0.5	-24.6	-3.0
O=C(c1cc2n(n1)C(C(F)(F)F)CC(c1ccc(Cl)cc1)N2)N1CCN(c2cccc(Cl)c2)CC1 (centres undefined)	0.4	0.6	-8.0	-21.7
C=CCNC(=S)NNC(=O)c1ccccc1O	-1.7	-0.4	88.6*	-3.0
CC(C)c1ccc(N2C(=O)NC(=O)/C(=C/c3ccc(O)cc3)C2=O)cc1	0.1	-1.8	7.6	11.8
COc1ccc(C(=O)CSc2nc(N)c3[nH]cnc3n2)cc1	0.3	-0.3	2.2	5.1
CC(C)C(=O)N1CCN(c2ccc(NC(=O)COc3ccccc3[N+](=O)[O-])cc2)CC1	0.2	-0.4	50.4*	9.0
CCOc1ccc(OC(=O)c2ccc(C(=O)Oc3ccc(OCC)cc3)nc2)cc1	0.0	-1.1	-5.7	-11.7
Oc1cccc(-c2cnc3c(N4CCOCC4)nccn23)c1	-0.6	0.0	79.5*	10.4
COc1cc(OC)cc(C(=O)N/N=C(\C)CC(=O)Nc2ccccc2C(F)(F)F)c1	-0.2	-1.6	49.5*	-1.7
COCc1cc(CN2CCN(c3ccccc3OC)CC2)c(O)c2ncccc12	-0.5	4.4	41.9*	106.5*
CCOc1ccc2nc(C)cc(Nc3cc(Cl)ccc3OC)c2c1	0.0	0.5	38.5*	-0.4
CCC(C)C1(c2ccccc2)SC(NC(C)=O)=NN1C(C)=O (centres undefined)	0.5	-1.2	38.1*	9.4
COc1cccc(NC(=O)CSc2nnc(NC(=O)C3CCC3)s2)c1	0.2	1.4	-4.4	-12.1
CS(=O)(=O)c1ccc2nc(NC(=O)/C=C/c3ccccc3Cl)sc2c1	0.3	-0.3	1.3	6.7
CCOC(=O)c1sc2nc(SCC(=O)c3ccccc3)n(Cc3ccc(Cl)cc3)c(=O)c2c1C	-0.1	-0.7	-8.5	0.4
O=C1NC(=S)N/C1=C/c1ccc(-c2ccc3c(c2)C(=O)OC3)o1	2.5*	-1.0	3.6	-42.6
Cc1ccc(CNCc2ccc(N3CCOCC3)cc2)cc1	-0.1	3.9	6.3	54.7*
SMILES	FBW7 act	GPR151 activ	TEAD-YAP block	MITF primary
Cc1ccc(/C(O)=C2/C(=O)C(=O)N(CCC(=O)O)C2c2ccc(Br)cc2)cc1 (centres undefined)	-0.1	-1.0	0.5	-5.5
CC(NC(=O)C1CCN(Cc2ccccc2O)CC1)c1ccccc1 (centres undefined)	-0.1	1.9	2.3	18.6
O=C(Cn1cnc2scc(-c3ccc4ccccc4c3)c2c1=O)NCc1ccccc1	0.6	-0.6	36.6*	5.9
COc1cccc(CN2CCOCC2)c1	0.1	-0.1	6.7	-1.6
O=[N+]([O-])c1ccccc1OCCOCCn1cncn1	0.0	-0.2	-3.4	3.0
O=C(CSc1nnnn1-c1ccc(F)cc1)NCCc1ccccc1	0.3	-0.5	6.9	20.0
CNc1cc(F)cc(-c2ccnc(Nc3ccc(-n4nc(C)nc4C)cc3)n2)c1	0.3	-2.2	58.7*	31.2
CCCN1CCN(c2cc(NCCO)c3c4c(onc24)-c2ccccc2C3=O)CC1	-0.5	-2.1	21.4	24.2
O=C(CCl)Nc1ccc(OC(F)F)cc1	-0.2	-0.2	35.0*	11.5
CCN(CC)CCN(C)Cc1ccc(SC)cc1	0.1	-0.2	-1.0	37.2
CCOc1cc(C2C(C#N)=C(N)Oc3c2ccc2ccccc32)cc(Br)c1O (centres undefined)	0.0	0.2	64.6*	0.9
CN(Cc1ccccc1)C(=O)Cn1cnc2scc(-c3ccccc3)c2c1=O	0.3	2.8	32.1*	5.6
O=C(N/N=C/c1ccccc1O)c1ccc(F)cc1	-0.1	-0.4	-33.9	27.4
COCc1oc2ccc(NS(=O)(=O)c3ccc(C)cc3)cc2c1C(=O)OC	-0.1	-1.2	55.0*	-7.0
N#Cc1cc2cc3c(cc2nc1SCC(=O)Nc1ccc(F)cc1)OCO3	-0.1	1.8	-4.2	3.5
CCCc1ccc(OCC(=O)c2ccc(O)cc2O)cc1	0.2	-7.3	85.0*	5.2
